Results: PubChem BioAssay
Activity calls are given as the source filed them.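 Rule for the calls: active = GFP response below 50% of the DMSO control; inconclusive = fewer than 70 events counted for a yeast strain; inactive = the rest.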

Assay: RPL19A-GFP modulators, yeast TOR pathway, confirmation, cell-based, S. cerevisiae, flow cytometry, cherry picks, mother/daughter gates (AID 2270)
Conditions: S. cerevisiae RPL19A-GFP strain, 3 h, at 10 µM, stronger effect = lower value, 100 = same GFP as DMSO wells

GFP response vs DMSO, inactive:
CN(C)c1ccc(/C=C/C(=O)c2cccc(Br)c2)cc1 104%, CN(c1ccccc1)c1ccc(/C=c2\s/c(=C(/C#N)C(=O)C(C)(C)C)n(Cc3ccco3)c2=O)cc1 118%, CS(=O)(=O)N1N=C(c2ccccc2)CC1c1ccc2c(c1)OCO2 (configuration not stated) 136%, CCOC(=O)N1CCN(C(=O)CCc2ccc(S(=O)(=O)NCCc3ccccc3)cc2)CC1 99.3%, CC(C)(C)c1ccc(C(=O)CC(Sc2ccc(Cl)cc2)C(=O)O)cc1 (configuration not stated) 100%, Cc1cc(C)c(C(=O)Cn2cnc3cc([N+](=O)[O-])ccc3c2=O)cc1C 100%, CC(C)(C)C(=O)/C=c1\s/c(=C\c2ccc(-c3ccc([N+](=O)[O-])cc3)o2)c(=O)n1CC(=O)NC(N)=O 101%
